The list is not random: actives were taken first. Their share in the collection is about 8.1%.
KB-3-1 cytotox = kills parental KB-3-1 adenocarcinoma cells | hit rate 1.4% among 400,000 | Potency, µM (top dose mostly 46.1 µM), actives largely listed as cytotoxic | KB-3-1 viability, CellTiter-Glo ATP luminescence, 72 h; further: on the % scale 0 is the no-effect control and ±100 the full control effect; nearly all actives have a fitted effect of over 60% in size
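Multi-concentration cytotoxicity screen in KB-3-1 cells grown in DMEM lacking phenol red with 10% FBS. After 72 h at 37 °C with compound, ATP-dependent luminescence was recorded.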
KB-V1 cytotox = KB-V1 MDR subline cytotoxicity; AID 1347076; KB-V1 MDR cells viability, CellTiter-Glo, 72 h; Potency, µM (titrated, usually from 46.1 µM), most hits filed as cytotoxic; hit rate 3.4% among 400,000; further: on the % scale 0 is the no-effect control and ±100 the full control effect; nearly all actives have a fitted effect of over 60% in size
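KB-V1 MDR subline cells in DMEM (phenol-red free, 10% FBS) exposed to compounds in qHTS concentration series for 72 h at 37 degrees C. Viability read by CellTiter-Glo luminescence; concentration-effect curves fitted after normalization and correction.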
MCF10A rereplic = inducers of DNA re-replication in MCF 10A breast cells; MCF 10A DNA re-replication, Hoechst nuclear intensity, 48 h; Potency, µM (doses to about 46.1 µM), without a hit: top-dose activity, positive = re-replication, usual class: activators; hit rate 2.9% among 350,000; AID 624296; further: % of control where 0% means no effect; nearly all actives have a fitted effect of over 50% in size
ELG1 DNA repair = inhibitors of ELG1-dependent DNA repair in HEK293T cells; HEK293T ELG1-luciferase reporter, luminescence, 16 h; DNA damage induced by 5-fluorouridine; Potency, µM (doses to about 46.1 µM), inactives show at the highest dose activity change, negative = inhibition, most hits filed as inhibitors; hit rate 2.3% among 330,000; AID 504467; further: on the % scale 0 is the no-effect control and ±100 the full control effect; nearly all actives have a fitted effect of over 55% in size
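Cells (2,000 per well) received 5-fluorouridine plus test compound or DMSO and were incubated 16 hr at 37 °C, 5% CO2. Luciferase activity was read by luminescence 30 min after ONE-Glo addition; signal suppression marked inhibition of damage-induced ELG1 function.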
SW480 rerep = DNA re-replication induction in SW480 cells; Potency, µM (top dose mostly 46.1 µM), for inactives: at the top dose re-replication activation, most hits filed as activators; SW480 DNA re-replication, Hoechst DNA content imaging, 48 h; hit rate 1.8% among 340,000; AID 624297; further: % of control where 0% means no effect; nearly all actives have a fitted effect of over 55% in size
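Image-based DNA-content assay: after two days of treatment, nuclei were labelled with the DNA dye Hoechst and imaged, and hits were compounds raising the count of nuclei showing high fluorescence intensity.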
* marks the source's active call; other numbers are inactive results; i = inactive; ? = inconclusive; / = no result shown; ! = not active in a repeat. The call rests on the fitted dose curve; in most records, active means well fitted curve in the direction sought with a large enough effect; inconclusive means small, poorly fitted or top-dose-only effect, or another doubt; inactive means no such curve, though single readings can be large; an effect the other way counts as inactive or inconclusive. Potency means the concentration at half of the fitted maximal effect.

SMILES	KB-3-1 cytotox	KB-V1 cytotox	MCF10A rereplic	ELG1 DNA repair	SW480 rerep
COc1ccc(CCNC(=O)CCc2c(C)nc3nc(C)nn3c2C)cc1OC	i	i	/	/	/
COc1ccc(-n2c(=O)c3c4c(sc3n(CC(=O)NC3CCCC3)c2=O)CCCC4)c(OC)c1	i	i	-1%	-2%	-15%
CCOc1ccc(Nc2ccc(S(=O)(=O)N3CCOCC3)cc2[N+](=O)[O-])cc1	i	?	/	/	/
CCN(CC(=O)Nc1c(F)cccc1F)C(=O)C1CC(=O)N(CCc2ccc(OC)c(OC)c2)C1 (stereo not drawn)	i	?	-1%	?	-11%
Cc1cc2ncn(/N=C/c3ccc([N+](=O)[O-])o3)c2cc1C	i	?	21µM*	-15%	21µM*
O=C(NCc1ccc(F)cc1)c1cc(C2CCCCN2C(=O)c2ccc3c(c2)CCO3)on1 (stereo not drawn)	21µM*	?	/	/	/
CCN1C(=O)[C@H]2[C@@H](c3ccc(C)cc3)N[C@]3(CCCN(Cc4ccco4)C3=O)[C@H]2C1=O	i	?	/	/	/
Cc1nnc(SCc2cc(=O)[nH]c(/N=C(\N)Nc3ccccc3Sc3ccccc3)n2)s1	i	i	4%	-3%	-7%
CCN(Cc1cc2cc(C)ccc2[nH]c1=O)C(=O)c1cccc(OC)c1	i	9.2µM*	11%	?	6%
CC(=O)Nc1nc2ccccc2n1Cc1ccc(Cl)cc1	9.2µM*	?	3%	13µM*	?
Nc1cccc(B(O)O)c1	i	?	/	/	/
COc1ccc(-c2cc(C(C)=O)c(C)n2CCC(=O)NCc2ccccc2OC)cc1	i	i	/	/	/
Cc1ccc2oc(-c3cccc(NC(=O)COc4ccc(Cl)cc4)c3C)nc2c1	i	i	/	/	/
CCc1nnc(N/N=C/c2ccc(N3CCC(C)CC3)c([N+](=O)[O-])c2)n1N	i	?	?	-1%	?
CN(C)CCCN(C(=O)c1ccc(C(=O)c2ccccc2)cc1)c1nc2cc3c(cc2s1)OCO3	?	21µM*	?	-1%	?
C=CCn1c(=S)[nH]c2scc(-c3ccc(C)o3)c2c1=O	i	i	16µM*	?	?
COc1ccc(CN2CN=C(Nc3nc4ccccc4s3)NC2)cc1	i	4.6µM*	3%	2%	-6%
CC1(C)CC(=O)C(C(c2cc([N+](=O)[O-])ccc2Cl)C2C(=O)CC(C)(C)CC2=O)C(=O)C1	i	i	?	/	12µM*
COc1cccc(OC)c1/C(O)=C(\C#N)c1nc2ccccc2[nH]1	i	i	1%	-16%	-14%
Cc1c(Br)cccc1NC(=O)C1(C)CCN1CCc1ccccc1 (stereo not drawn)	?	i	/	/	/
CCSc1ccc(-c2nn(-c3ccccc3)cc2/C=C(/C#N)C(=O)NC)cc1	i	i	?	16%	?
O=[N+]([O-])c1ccc(/C=C/C2=NN(c3ccccc3)C(c3ccco3)C2)o1 (stereo not drawn)	7.3µM*	?	3%	-3%	-5%
CNC(=O)c1c(NC(=O)c2ccc(S(=O)(=O)N(C)c3ccccc3)cc2)sc2c1CCN(C(C)C)C2	i	?	15µM*	?	?
COc1ccc(-c2nn(-c3ccccc3)cc2C(=O)O)cc1OC	i	i	11%	13%	-3%
CCOC(=O)C1=C(C)Nc2ccc(C)cc2S1	i	i	10%	11%	3%
SMILES	KB-3-1 cytotox	KB-V1 cytotox	MCF10A rereplic	ELG1 DNA repair	SW480 rerep
Cc1ccc(C)c(N2CCN(C(=O)CCCn3c(=S)[nH]c4cc5c(cc4c3=O)OCO5)CC2)c1	i	i	6%	9.2µM*	-2%
CCOC(=O)c1noc2ncnc(Nc3cc(Cl)c(OC)cc3OC)c12	i	i	/	/	/
CCc1nc(N)nc(N)c1-c1ccc(Cl)c(N=[N+]=[N-])c1	12µM*!	16µM*	?	/	14%
CC(C)(C)CC(C)(C)SSc1n[nH]c(=S)s1	?	i	-7%	/	?
CCNS(=O)(=O)c1ccc(CCC(=O)Nc2cc(Cl)ccc2Oc2ccccc2)cc1	i	16µM*	5%	?	3%
CCCC(C)NC(=O)CN(Cc1ccco1)S(=O)(=O)c1ccccc1 (stereo not drawn)	i	i	6%	17%	-6%
C=CCn1c(N2CCN(c3ccc(OC)cc3)CC2)nc2c1c(=O)n(C)c(=O)n2C	i	?	8%	16µM*	-4%
COc1ccc(-c2cn[nH]c2-c2ccc(OCc3ccc(F)cc3)cc2O)cc1OC	?	?	21µM*	?	18µM*

Screening data (PubChem)
